This is part of a sample that, as a whole, favours compounds with a hit. Of some 83,000 tested, about 20% had one in any assay.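 Plates (96-well) were seeded with cells, treated with compound at one concentration, and incubated for 48 hours before percent growth was determined.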 Calls of active or inactive are those of the source. How the source made its calls: active means growth percent below 10; inactive means the rest.
What was measured:
Experiment in all cases: NCI-60 one-dose screen, 48 h (100 = growth as untreated, 0 = no growth, -100 = all killed)
Details in all cases: 10 µM unless noted
[1] = system: SR leukemia
[2] = system: RPMI-8226 leukemia
[3] = system: OVCAR-8 ovarian
[4] = system: OVCAR-5 ovarian
[5] = system: OVCAR-4 ovarian
[6] = system: IGROV1 ovarian
[7] = system: OVCAR-3 ovarian
[8] = system: HS 578T breast
[9] = system: NCI/ADR-RES ovarian
[10] = system: SK-OV-3 ovarian

Measured: growth

NCCNc1nc(-c2ccccc2)nc2nc(-c3ccccc3)oc12
active: [1] 7.63%
inactive: [2] 68.7% | [3] 97.7% | [4] 105% | [5] 96.5% | [6] 81.8% | [7] 88.2% | [8] 91.3% | [9] 91.8%

CC1(n2nnnc2N2CCCN(c3ncccc3N)CC2)CCC1
inactive: [1] 79.1% | [2] 104% | [3] 102% | [4] 98.7% | [5] 97.2% | [6] 99.7% | [7] 106% | [8] 97.5% | [9] 103%

O=[N+]([O-])c1cc(S(=O)(=O)c2ccc(F)c([N+](=O)[O-])c2)ccc1F
inactive: [3] 80.9% | [4] 122% | [5] 112% | [10] 117% | [7] 101% | [8] 80.6% | [9] 108%
active: [1] 9.57% | [2] 6.35%

COC(=O)CNc1nc(N(C)O)nc(N(C)O)n1
active: [7] -6.47%
inactive: [1] 34.3% | [2] 36.4% | [3] 34.3% | [4] 87.7% | [5] 29.3% | [6] 48% | [8] 77.8% | [9] 21.3%

NC(Cc1ccc(O)cc1)C(=O)N/N=C/c1ccccc1O (stereo unspecified)
inactive: [1] 82.5% | [2] 103% | [3] 96.2% | [4] 110% | [5] 90.1% | [6] 92.8% | [7] 103% | [8] 107% | [9] 102%

Nc1c2c(nc3ccc(Cl)cc13)CC(c1ccccc1)CC2=O (stereo unspecified)
inactive: [1] 14.3% | [2] 25.8% | [3] 72.1% | [4] 73.2% | [5] 89.2% | [6] 38.3% | [7] 20.6% | [8] 73.5% | [9] 22.5%

CN(C)c1cccc2[nH]c(-c3[nH]ncc3Nc3ccnc(N)n3)nc12
active: [1] 7.64% | [2] -15.6% | [3] -22.7% | [4] -1.19% | [5] -11.7% | [6] -11% | [7] -6.36% | [8] -13.8% | [9] -1.48%

O=C1CN(c2ccccc2)C(=O)C1C(=O)Nc1ccc(Cl)c(Cl)c1 (stereo unspecified)
active: [1] 1.54% [100 µM] | [3] -9.87% [100 µM] | [5] 0.243% [100 µM]
inactive: [2] 34.9% [100 µM] | [4] 36.3% [100 µM] | [10] 20.3% [100 µM] | [6] 20.9% [100 µM] | [7] 39.3% [100 µM] | [8] 32.8% [100 µM] | [9] 21.6% [100 µM]

C=C1C(=O)O[C@H]2[C@H]1CC/C(COC(=O)NCCc1c[nH]c3ccccc13)=C\CC[C@@]1(C)O[C@@H]21
inactive: [3] 36.4% | [4] 56.6% | [5] 38.4% | [8] 81% | [9] 65.9%
active: [1] 0.79% | [2] -25.7% | [6] -16.6% | [7] -65.6%

Nc1ccccc1NC(=O)c1ccc(CN2CCC/C(=C\c3ccccn3)C2=O)cc1
inactive: [1] 14.1% | [2] 11.8% | [3] 26.4% | [4] 20.9% | [5] 47.6% | [6] 21.2% | [7] 27.6% | [8] 36.2% | [9] 28.7%

C#CCn1c2c(c3ccccc31)C[C@]1(C)[C@H]3CC[C@@H]4[C@@H]5C(=CCC[C@H]5C(=C)C)CC[C@@]4(C)[C@]3(C)CC[C@H]1C2(C)C
inactive: [1] 82.7% | [2] 106% | [3] 105% | [4] 101% | [5] 100% | [10] 108% | [6] 98.4% | [7] 108% | [8] 93.8% | [9] 106%

C[C@H]1[C@H]2C3=CC[C@@H]4[C@@]5(C)C/C(=C/c6ccco6)C(=O)C(C)(C)[C@@H]5CC[C@@]4(C)[C@]3(C)CC[C@@]2(C(=O)N2CCOCC2)CC[C@@H]1C
inactive: [1] 29.4% | [2] 40.4% | [3] 54.7% | [4] 96.6% | [5] 50.1% | [6] 56.5% | [7] 55.6% | [8] 77.9% | [9] 83.1%

O=C1c2ccccc2C(=Cc2ccccc2)c2ccccc21
active: [1] 8.17% | [5] 6.28% | [10] -3.56% | [7] -36.5% | [9] -64.4%
inactive: [2] 22.4% | [3] 21.6% | [4] 43.3% | [6] 40%

CCCCCCCC(=O)SCC/C=C/[C@@H]1CC(=O)NCc2cccc(n2)CN(Cc2ccc(Cl)cc2)CC(=O)N[C@@H](C(C)C)C(=O)O1
inactive: [5] 28% | [6] 10.9% | [9] 13%
active: [1] 8.39% | [2] 8.51% | [3] -0.619% | [4] -5.64% | [7] 3.13% | [8] -5.68%

COC1=C(Br)C(=O)C(OC)=C(Br)C1=O
inactive: [1] 42.7% | [2] 101% | [3] 105% | [4] 113% | [5] 96.8% | [10] 110% | [6] 111% | [7] 91% | [9] 104%

CN(C)c1ccc(-c2ccc(-c3ccc(C(=N)N)c(F)c3)s2)cc1
inactive: [8] 102%
active: [1] 1.32% | [2] -52.6% | [3] -26.4% | [4] -89.2% | [5] -85.1% | [6] -84% | [7] -88.2% | [9] -49.2%

COc1ccc2c(c1)C(Br)=C(CCO)C2c1ccccc1 (stereo unspecified)
inactive: [1] 112% | [2] 40.7% | [3] 86.1% | [4] 78% | [5] 87.3% | [6] 83.5% | [7] 26% | [8] 35.7% | [9] 65.1%

Oc1cc(/C=C/c2nc(N3CCOCC3)c3cc(Cl)c(Cl)cc3n2)cc(O)c1O
inactive: [1] 87.8% | [2] 103% | [3] 107% | [4] 102% | [5] 110% | [10] 105% | [6] 108% | [8] 118% | [9] 100%

COc1cc2nc(Cl)nc(Nc3cccc(C(=O)/C=C/c4ccc(Br)cc4)c3)c2cc1OC
inactive: [1] 14.7% | [3] 84.7% | [4] 102% | [5] 93% | [10] 96.7% | [6] 86.8% | [7] 88.6% | [8] 98.4% | [9] 92.2%
active: [2] -2.21%

CN(C)c1ccc(N)c2ccccc12
inactive: [1] 55% | [2] 68.8% | [3] 74.6% | [4] 75.4% | [5] 27.7% | [10] 85.2% | [6] 65.1% | [9] 77.2%
active: [7] -15.6%

COC(c1ccccc1)(c1ccccc1)c1ccccc1
inactive: [1] 114% | [2] 171% | [3] 98.8% | [4] 113% | [5] 99.3% | [10] 107% | [6] 123% | [7] 108% | [8] 103% | [9] 108%

NC(N)=N/N=C/c1ccc(-c2ccc(-c3ccc(Cl)cn3)s2)cc1
inactive: [1] 11.6% | [2] 38.4% | [3] 99.3% | [4] 107% | [5] 99.3% | [6] 91.1% | [7] 85.9% | [8] 92.3%

NC(=O)[C@@H]1CC2CCC1C2 (stereo partly specified)
inactive: [1] 90.6% | [2] 93.3% | [3] 108% | [4] 95% | [5] 106% | [10] 101% | [6] 110% | [7] 93.4% | [9] 121%

Nc1ccc(Br)cn1
inactive: [1] 98.9% | [2] 101% | [3] 102% | [4] 93% | [5] 101% | [10] 103% | [6] 110% | [8] 99.5% | [9] 103%

CCCC(=O)N1CCCCC1CC (stereo unspecified)
inactive: [1] 102% | [2] 95.7% | [3] 95.3% | [4] 87.5% | [5] 102% | [10] 111% | [6] 120% | [7] 105% | [9] 115%

CC1(C)CC[C@]2(CO)CC[C@]3(C)C(=CC[C@@H]4[C@@]5(C)CC[C@H](NCO)C(C)(C)[C@@H]5CC[C@]43C)[C@@H]2C1
active: [1] -34.7% | [2] -29.1% | [3] -35.6% | [4] 2.64% | [5] -32.5% | [6] -56% | [7] -66.2% | [9] -64.8%
inactive: [10] 70.8% | [8] 11.4%

C[N+](C)(CCCCCC[N+](C)(C)C1c2ccccc2-c2ccccc21)C1c2ccccc2-c2ccccc21
inactive: [1] 98.3% | [2] 101% | [3] 104% | [4] 108% | [5] 111% | [10] 111% | [7] 104% | [8] 98.2% | [9] 115%

O=C(O)c1cccc2c1-c1ccc(Cl)cc1C2
inactive: [1] 88.2% | [2] 102% | [3] 107% | [4] 115% | [10] 117% | [6] 114% | [7] 118% | [8] 103% | [9] 110%
